# PubChem BioAssay
# Several values for one entry are separate records, joined by “and”; a condition that tells them apart may be missing. Identical values can stand only once. Activity calls are given as the source filed them. How the calls were made is not given here.
# Assay: viability loss with induced miR-34 in A549 – imaging, A549 dox-inducible miR-34, nuclei and caspase counts, primary screen (AID 1347080)
# Details: A549 miR-34 inducible, Hoechst nuclei count, 48 h; measured here: total cells without miR-34 induction
row,SMILES,cell count
1,CCCCC[C@@H](/C=C/C=C\CCCCCCCC(=O)O)OO,5820
2,CCCCC/C=C\C/C=C\C/C=C\C=C\[C@H](CCCC(=O)O)OO,6010
3,N[C@@]1(C(=O)O)CC[C@@H](C(=O)O)C1,10000
4,C=CCN1C[C@@H](C)N([C@H](c2ccc(C(=O)N(CC)CC)cc2)c2cccc(OC)c2)C[C@@H]1C,7950
5,N#CC(=Cc1ccc(O)c(O)c1)C(N)=S,9590
6,CCNC(=O)[C@H]1O[C@@H](n2cnc3c(N)ncnc32)C(O)[C@H]1O (some centres not stated),8960
7,C[C@@H]1O[C@H](C[N+](C)(C)C)C[C@H]1O,10400
8,c1ccc2cc(CC3=NCCN3)ccc2c1,10500
9,CCCCC[C@@H](/C=C/C=C\C/C=C\C/C=C\CCCC(=O)O)OO,5950
10,CO/C1=C\C(C)=C\[C@@H](C)[C@@H](O)[C@@H](C)C/C(C)=C/C=C/[C@H](OC)[C@@H]([C@@H](C)[C@@H](O)[C@H](C)[C@@]2(O)C[C@@H](O)[C@H](C)[C@@H](C(C)C)O2)OC1=O,2860
11,C=CCN1CCC23c4c5ccc(O)c4O[C@H]2C(=O)CC[C@@]3(O)C1C5 (some centres not stated),10600
12,CCCCCCCCCCCCCC(=O)O[C@@H]1[C@@H](C)[C@@]2(O)[C@@H](C=C(CO)C[C@@]3(O)C(=O)C(C)=C[C@@H]23)C2C(C)(C)[C@@]21OC(C)=O (some centres not stated),618
13,CCCCCC1OC1C/C=C\CCCCCCCC(=O)O (configuration not stated),6070
14,Oc1ccc2c3c1O[C@H]1c4[nH]c5ccccc5c4C[C@@]4(O)C(C2)N(CC2CC2)CCC314 (some centres not stated),8080
15,COc1cc(C(O)CN)ccc1O (configuration not stated),10500
16,N#CC(C#N)=Cc1ccc(O)cc1,5070
17,NC1CC1c1ccccc1 (configuration not stated),10400 and 9270
18,CCCCC/C=C\C/C=C\C/C=C\C/C=C\CCCC(=O)NCCO,6130 and 5160
19,O=C(NC1CN2CCC1CC2)c1cc2ccoc2cn1 (configuration not stated),10300
20,CN1CCC[C@@H]1Cc1c[nH]c2ccc(Nc3ncccc3[N+](=O)[O-])cc12,7510
21,C[C@@H]1O[C@@H](O[C@H]2C[C@@H](O)[C@]3(CO)[C@@H]4C(CC[C@]3(O)C2)[C@@]2(O)CC[C@H](C3COC(=O)C3)[C@@]2(C)C[C@H]4O)[C@H](O)[C@H](O)[C@H]1O (some centres not stated),430
22,NC(CCP(=O)(O)O)C(=O)O (configuration not stated),9940

# Assay: chitosan synthesis blockers in C. neoformans – flow cytometry, Cibacron Brilliant Red staining (AID 1347148);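 further: compound exposure lasted three days at 37 degrees C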
# Details: Cryptococcus neoformans chitosan, stronger effect = lower value; at 10 µM unless noted
row,SMILES,fold fluorescence
1,CCCCC/C=C\C/C=C\CCCCCCCC(=O)NCCO,4.78 (inactive)
2,CCCCCCCCCCCCCCCCOC[C@@H](COP(=O)([O-])OCC[N+](C)(C)C)OC(C)=O,4.51 (inactive) and 4.92 (inactive)
3,CCCCC/C=C\C/C=C\C/C=C\CCCCCCC(=O)NCCO,5.22 (inactive)
4,CCCCC/C=C\C/C=C\C/C=C\C/C=C\CCCC(N)=O,4.13 (inactive)
5,CCCCC/C=C\C/C=C\C/C=C\C/C=C\CCCCCC(=O)NCCO,5.48 (inactive)
6,CCCCC/C=C\C[C@@H](/C=C/C=C\C/C=C\CCCC(=O)O)OO,6.04 [at 1 µM] (inactive)
7,CCCCC/C=C\C=C\[C@H](CCCCCCCC(=O)O)OO,5.11 [at 1 µM] (inactive)
8,Clc1ccc(C2CC3CCC2N3)cn1 (configuration not stated),4.32 [at 239.6 µM] (inactive)
9,CCCC[C@H]1C(=O)O[C@H](C)[C@H](NC(=O)c2cccc(NC=O)c2OC)C(=O)O[C@@H](C)[C@@H]1OC(=O)CC(C)C,6.91 [at 93.5 µM] (inactive)
10,CCCCC[C@@H](/C=C/C=C\CCCCCCCC(=O)O)OO,6.27 [at 1 µM] (inactive)
11,CCCCC/C=C\C/C=C\C/C=C\C=C\[C@H](CCCC(=O)O)OO,5.34 [at 1 µM] (inactive)
12,CCCCC[C@@H](/C=C/C=C\C/C=C\C/C=C\CCCC(=O)O)OO,5.13 [at 1 µM] (inactive)
13,CO/C1=C\C(C)=C\[C@@H](C)[C@@H](O)[C@@H](C)C/C(C)=C/C=C/[C@H](OC)[C@@H]([C@@H](C)[C@@H](O)[C@H](C)[C@@]2(O)C[C@@H](O)[C@H](C)[C@@H](C(C)C)O2)OC1=O,11.4 [at 8 µM] (inactive)
14,CCCCCC1OC1C/C=C\CCCCCCCC(=O)O (configuration not stated),4.22 [at 1 µM] (inactive)
15,N#CC(C#N)=Cc1ccc(O)cc1,5.71 [at 293.8 µM] (inactive)
16,CCCCC/C=C\C/C=C\C/C=C\C/C=C\CCCC(=O)NCCO,5.85 (inactive)

# Assay: blockers of cellular phospholipid synthesis – cell-based, LOPAC library, screen 4, primary screen (AID 1347384)
# Details: animal cells, phospholipid biosynthesis inhibition screen; at 10 µM
row,SMILES,outcome
1,CC(C)(C)OC(=O)NC1[C@H]2CNC[C@@H]12 (some centres not stated),inactive
2,O=C1CC[C@@]2(O)C3Cc4ccc(O)c5c4C2(CCN3CC2CC2)[C@H]1O5 (some centres not stated),inactive
3,N=C(N)c1ccc(CS(=O)(=O)F)cc1,inactive
4,NC(CP(=O)(O)O)C(=O)O (configuration not stated),inactive
5,C[C@]12Cc3cn4c(nc3C=C1CCC1C2CC[C@@]2(C)[C@H]1CC[C@@]2(O)C#N)nc1ccccc14 (some centres not stated),inactive
6,CC(N)c1cccc(Cl)c1Cl (configuration not stated),inactive
7,C=CCN1CC[C@]23CCCCC2[C@H]1Cc1ccc(O)cc13 (some centres not stated),inactive
8,O=C1/C(=C/c2ccccc2)C[C@@]2(O)[C@H]3Cc4ccc(O)c5c4[C@@]2(CCN3CC2CC2)[C@H]1O5,inactive
9,COc1ccc2c(c1)C13CCCCC1C(C2)N(C)CC3 (configuration not stated),inactive
10,N[C@@]1(C(=O)O)CC[C@@H](C(=O)O)C1,inactive
11,C=CCN1C[C@@H](C)N([C@H](c2ccc(C(=O)N(CC)CC)cc2)c2cccc(OC)c2)C[C@@H]1C,inactive
12,N#CC(=Cc1ccc(O)c(O)c1)C(N)=S,inactive
13,CCNC(=O)[C@H]1O[C@@H](n2cnc3c(N)ncnc32)C(O)[C@H]1O (some centres not stated),inactive
14,C[C@@H]1O[C@H](C[N+](C)(C)C)C[C@H]1O,inactive
15,c1ccc2cc(CC3=NCCN3)ccc2c1,inactive
16,C=CCN1CCC23c4c5ccc(O)c4O[C@H]2C(=O)CC[C@@]3(O)C1C5 (some centres not stated),inactive
17,CCCCCCCCCCCCCC(=O)O[C@@H]1[C@@H](C)[C@@]2(O)[C@@H](C=C(CO)C[C@@]3(O)C(=O)C(C)=C[C@@H]23)C2C(C)(C)[C@@]21OC(C)=O (some centres not stated),inactive
18,Oc1ccc2c3c1O[C@H]1c4[nH]c5ccccc5c4C[C@@]4(O)C(C2)N(CC2CC2)CCC314 (some centres not stated),inactive
19,COc1cc(C(O)CN)ccc1O (configuration not stated),inactive
20,NC1CC1c1ccccc1 (configuration not stated),inactive
21,O=C(NC1CN2CCC1CC2)c1cc2ccoc2cn1 (configuration not stated),inactive
22,CN1CCC[C@@H]1Cc1c[nH]c2ccc(Nc3ncccc3[N+](=O)[O-])cc12,inactive
23,C[C@@H]1O[C@@H](O[C@H]2C[C@@H](O)[C@]3(CO)[C@@H]4C(CC[C@]3(O)C2)[C@@]2(O)CC[C@H](C3COC(=O)C3)[C@@]2(C)C[C@H]4O)[C@H](O)[C@H](O)[C@H]1O (some centres not stated),inactive
24,NC(CCP(=O)(O)O)C(=O)O (configuration not stated),inactive
